Source: the supplement of paper PMC10849652
Of roughly 7,900 targets only a part is listed; those with a hit were picked by preference. About 0.6% of all pairs of compound and target were hits. A number with no mark means an inactive call.

UniProt O94874, sequence (O94874 whole entry, looked up): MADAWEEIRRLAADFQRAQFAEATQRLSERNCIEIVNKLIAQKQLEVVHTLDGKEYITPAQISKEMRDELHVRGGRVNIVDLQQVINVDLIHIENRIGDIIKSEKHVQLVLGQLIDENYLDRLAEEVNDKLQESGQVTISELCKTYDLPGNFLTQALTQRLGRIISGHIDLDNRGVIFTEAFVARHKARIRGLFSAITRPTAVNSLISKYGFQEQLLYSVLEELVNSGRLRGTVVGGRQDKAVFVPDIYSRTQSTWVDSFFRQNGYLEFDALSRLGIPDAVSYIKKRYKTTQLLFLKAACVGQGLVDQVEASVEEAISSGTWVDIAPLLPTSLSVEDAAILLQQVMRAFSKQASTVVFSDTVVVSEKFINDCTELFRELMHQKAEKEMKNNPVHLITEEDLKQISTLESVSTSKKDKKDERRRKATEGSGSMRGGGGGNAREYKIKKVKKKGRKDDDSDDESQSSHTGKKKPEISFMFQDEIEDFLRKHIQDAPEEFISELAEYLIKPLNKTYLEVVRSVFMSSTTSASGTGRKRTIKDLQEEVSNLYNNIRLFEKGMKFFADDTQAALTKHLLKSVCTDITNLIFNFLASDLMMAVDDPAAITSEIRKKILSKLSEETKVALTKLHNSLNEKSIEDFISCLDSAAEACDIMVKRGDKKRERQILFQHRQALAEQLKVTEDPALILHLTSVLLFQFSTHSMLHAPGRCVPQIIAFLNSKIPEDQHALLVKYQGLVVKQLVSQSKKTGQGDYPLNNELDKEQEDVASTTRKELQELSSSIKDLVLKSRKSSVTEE
UniProt P43897, sequence (P43897 whole entry, looked up): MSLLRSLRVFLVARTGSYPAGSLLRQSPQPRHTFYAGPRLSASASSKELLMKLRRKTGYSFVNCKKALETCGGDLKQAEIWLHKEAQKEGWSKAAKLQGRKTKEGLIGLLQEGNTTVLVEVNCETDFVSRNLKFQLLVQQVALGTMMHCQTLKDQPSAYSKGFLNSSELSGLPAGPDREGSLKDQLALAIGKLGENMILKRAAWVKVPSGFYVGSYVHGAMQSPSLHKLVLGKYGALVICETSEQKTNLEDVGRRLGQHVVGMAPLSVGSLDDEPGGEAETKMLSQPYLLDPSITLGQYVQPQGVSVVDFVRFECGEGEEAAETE
UniProt O75717, sequence (O75717 whole entry, looked up): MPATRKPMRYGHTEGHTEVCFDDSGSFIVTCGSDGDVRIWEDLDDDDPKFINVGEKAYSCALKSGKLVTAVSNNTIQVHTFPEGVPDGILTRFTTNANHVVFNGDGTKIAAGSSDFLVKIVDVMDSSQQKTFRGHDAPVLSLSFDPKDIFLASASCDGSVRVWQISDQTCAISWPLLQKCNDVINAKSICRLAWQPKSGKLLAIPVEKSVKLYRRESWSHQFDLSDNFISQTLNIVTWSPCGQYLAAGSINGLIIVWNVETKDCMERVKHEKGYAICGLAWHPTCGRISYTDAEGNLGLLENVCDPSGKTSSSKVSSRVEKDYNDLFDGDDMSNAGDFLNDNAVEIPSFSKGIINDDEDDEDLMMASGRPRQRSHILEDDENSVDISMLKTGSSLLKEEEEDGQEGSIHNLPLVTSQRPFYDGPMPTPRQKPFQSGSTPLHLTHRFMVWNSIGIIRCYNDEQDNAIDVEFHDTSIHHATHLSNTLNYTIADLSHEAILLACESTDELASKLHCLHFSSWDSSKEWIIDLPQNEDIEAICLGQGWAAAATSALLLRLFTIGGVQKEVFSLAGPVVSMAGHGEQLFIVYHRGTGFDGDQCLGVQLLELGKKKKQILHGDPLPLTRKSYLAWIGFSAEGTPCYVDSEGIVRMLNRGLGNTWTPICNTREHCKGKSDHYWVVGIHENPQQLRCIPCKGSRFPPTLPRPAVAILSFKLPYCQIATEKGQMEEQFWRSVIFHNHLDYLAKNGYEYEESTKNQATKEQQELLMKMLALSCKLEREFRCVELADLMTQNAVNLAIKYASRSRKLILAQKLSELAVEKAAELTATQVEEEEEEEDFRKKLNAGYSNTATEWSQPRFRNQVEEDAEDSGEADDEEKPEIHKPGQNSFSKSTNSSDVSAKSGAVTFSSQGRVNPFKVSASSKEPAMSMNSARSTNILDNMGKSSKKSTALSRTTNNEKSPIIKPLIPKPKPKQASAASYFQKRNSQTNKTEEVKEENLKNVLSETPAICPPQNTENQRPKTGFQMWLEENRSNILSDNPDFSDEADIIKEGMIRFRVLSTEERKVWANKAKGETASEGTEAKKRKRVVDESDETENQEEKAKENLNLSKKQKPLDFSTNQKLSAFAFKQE
UniProt Q96JG6, sequence (Q96JG6 whole entry, looked up): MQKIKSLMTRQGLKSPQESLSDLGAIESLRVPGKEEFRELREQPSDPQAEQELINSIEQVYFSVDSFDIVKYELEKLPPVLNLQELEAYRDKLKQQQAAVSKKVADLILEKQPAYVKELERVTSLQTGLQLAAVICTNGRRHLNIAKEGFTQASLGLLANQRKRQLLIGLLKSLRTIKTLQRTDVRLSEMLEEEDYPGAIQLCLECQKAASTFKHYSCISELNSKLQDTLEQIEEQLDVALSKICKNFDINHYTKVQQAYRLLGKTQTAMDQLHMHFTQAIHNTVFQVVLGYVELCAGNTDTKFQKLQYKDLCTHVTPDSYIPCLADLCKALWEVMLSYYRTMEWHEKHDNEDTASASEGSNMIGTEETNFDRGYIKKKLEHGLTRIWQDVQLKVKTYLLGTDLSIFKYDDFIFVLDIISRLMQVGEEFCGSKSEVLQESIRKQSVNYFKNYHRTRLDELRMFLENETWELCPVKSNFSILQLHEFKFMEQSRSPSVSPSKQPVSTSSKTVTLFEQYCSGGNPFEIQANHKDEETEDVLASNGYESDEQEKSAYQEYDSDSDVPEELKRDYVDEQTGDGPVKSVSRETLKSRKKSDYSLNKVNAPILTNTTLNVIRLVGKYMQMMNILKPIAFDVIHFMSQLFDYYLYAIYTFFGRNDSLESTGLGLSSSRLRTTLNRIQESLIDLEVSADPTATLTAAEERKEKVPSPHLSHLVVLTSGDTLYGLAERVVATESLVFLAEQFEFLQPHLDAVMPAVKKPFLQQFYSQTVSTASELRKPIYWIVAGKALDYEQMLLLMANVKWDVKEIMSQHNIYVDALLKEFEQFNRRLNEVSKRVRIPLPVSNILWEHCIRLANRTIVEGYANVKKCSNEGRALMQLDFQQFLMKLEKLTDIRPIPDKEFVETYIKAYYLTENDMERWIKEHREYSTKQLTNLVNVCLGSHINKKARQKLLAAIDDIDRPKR
UniProt Q16763, sequence (Q16763 whole entry, looked up): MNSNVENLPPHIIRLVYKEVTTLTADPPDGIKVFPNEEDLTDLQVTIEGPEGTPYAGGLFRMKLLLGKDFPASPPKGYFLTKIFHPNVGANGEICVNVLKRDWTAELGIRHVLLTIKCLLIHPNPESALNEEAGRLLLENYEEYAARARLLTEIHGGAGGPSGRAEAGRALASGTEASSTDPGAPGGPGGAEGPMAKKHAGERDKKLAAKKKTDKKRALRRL
UniProt Q9NQW7, sequence (Q9NQW7 whole entry, looked up): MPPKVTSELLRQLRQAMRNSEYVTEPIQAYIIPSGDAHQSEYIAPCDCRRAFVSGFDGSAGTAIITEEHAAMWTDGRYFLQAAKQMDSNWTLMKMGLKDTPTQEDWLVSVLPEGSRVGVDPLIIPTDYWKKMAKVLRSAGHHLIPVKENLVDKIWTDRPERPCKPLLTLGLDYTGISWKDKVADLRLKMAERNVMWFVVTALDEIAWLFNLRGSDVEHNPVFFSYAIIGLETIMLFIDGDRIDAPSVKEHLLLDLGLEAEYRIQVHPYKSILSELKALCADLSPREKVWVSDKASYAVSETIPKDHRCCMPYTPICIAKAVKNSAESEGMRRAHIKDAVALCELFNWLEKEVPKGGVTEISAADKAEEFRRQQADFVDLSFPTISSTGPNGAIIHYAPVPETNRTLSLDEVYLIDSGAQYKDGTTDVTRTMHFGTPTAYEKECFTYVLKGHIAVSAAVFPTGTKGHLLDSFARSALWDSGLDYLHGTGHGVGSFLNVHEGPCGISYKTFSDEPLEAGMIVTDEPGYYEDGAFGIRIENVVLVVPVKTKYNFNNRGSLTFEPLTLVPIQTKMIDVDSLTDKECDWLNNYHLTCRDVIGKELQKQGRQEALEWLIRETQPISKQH
UniProt Q9P0T7, sequence (Q9P0T7 whole entry, looked up): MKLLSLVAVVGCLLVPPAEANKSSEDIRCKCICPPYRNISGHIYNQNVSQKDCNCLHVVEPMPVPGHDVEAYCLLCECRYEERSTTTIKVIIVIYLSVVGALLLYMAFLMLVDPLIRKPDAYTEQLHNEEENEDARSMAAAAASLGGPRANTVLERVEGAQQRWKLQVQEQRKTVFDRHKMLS
UniProt Q96LJ8, sequence (Q96LJ8 whole entry, looked up): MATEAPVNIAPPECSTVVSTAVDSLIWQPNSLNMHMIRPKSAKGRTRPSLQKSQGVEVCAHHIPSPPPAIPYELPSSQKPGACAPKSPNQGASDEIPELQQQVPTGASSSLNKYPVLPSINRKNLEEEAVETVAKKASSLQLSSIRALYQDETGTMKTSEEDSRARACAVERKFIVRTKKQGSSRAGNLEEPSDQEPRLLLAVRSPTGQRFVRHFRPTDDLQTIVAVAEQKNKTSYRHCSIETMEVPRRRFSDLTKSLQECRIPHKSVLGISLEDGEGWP
UniProt Q7Z6J8, sequence (Q7Z6J8 whole entry, looked up): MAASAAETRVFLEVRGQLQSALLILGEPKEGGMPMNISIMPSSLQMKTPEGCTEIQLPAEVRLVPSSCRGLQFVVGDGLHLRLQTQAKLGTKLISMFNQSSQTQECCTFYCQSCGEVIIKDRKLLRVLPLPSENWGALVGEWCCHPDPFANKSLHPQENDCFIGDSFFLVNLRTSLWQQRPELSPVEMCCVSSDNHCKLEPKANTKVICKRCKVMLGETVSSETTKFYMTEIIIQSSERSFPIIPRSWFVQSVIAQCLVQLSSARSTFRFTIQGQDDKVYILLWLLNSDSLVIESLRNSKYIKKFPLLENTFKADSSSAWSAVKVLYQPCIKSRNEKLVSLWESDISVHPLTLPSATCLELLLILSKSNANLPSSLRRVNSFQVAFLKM

What follows are targets tested with Cn1cc(-c2ccc3nnc(C(F)(F)c4ccc5ncccc5c4)n3n2)cn1 (assay: log2 fold change, soluble protein after heating vs DMSO (PISA); higher = thermal stabilisation; K562 cells, 10 uM, 30 min; active = over 0.2 and 3.5 SD of the protein, either way, in both replicates (recomputed)).
In short: (§1)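 Quantification of soluble protein used TMTpro 16plex LC-MS/MS, with channel sums equalised. Samples were the supernatant after 21,000xg for 90 min of pooled aliquots from K562 cells (2×10^6 cells/mL) treated with 10 μM compound for 30 min, heated for 3 min over 48°C-58°C, and extracted in PBS with 0.5% NP-40 at 4°C. Values, from duplicates, describe thermal stability against control samples on a log2 fold-change scale.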
In the case of TMEM8A (UniProt Q9HCN3), the log2 fold change is reported as 0. UBAP2L isoform 1 (UniProt Q14157) showed a log2 fold change of 0.034. For UBE4A isoform 2 (UniProt Q14139), the log2 fold change was -0.023. XPNPEP1 isoform 3 (UniProt Q9NQW7) showed a log2 fold change of 0.039. In the case of UTP14A (UniProt Q9BVJ6), the log2 fold change is reported as -0.09. With VAMP7 (UniProt P51809) the log2 fold change was 0.086. With WDR4 (UniProt P57081) the log2 fold change was -0.061. With TOP2A isoform 4 (UniProt P11388) the log2 fold change was -0.324. In the case of UBA1 (UniProt P22314), the log2 fold change is reported as 0.121. In the case of WDHD1 (UniProt O75717), the log2 fold change is reported as 0.022. WDR61 (UniProt Q9GZS3) was tested, and the log2 fold change was 0.012. VTI1A (UniProt Q96AJ9) was tested, and the log2 fold change was 0.01. Target VPS8 (UniProt Q8N3P4) has a log2 fold change of -0.083. With USO1 isoform 2 (UniProt O60763) the log2 fold change was -0.003. For TSFM (UniProt P43897), the log2 fold change was 0.033. For TMEM9 (UniProt Q9P0T7), the log2 fold change was -0.007. UBAP1 isoform 4 (UniProt Q9NZ09) showed a log2 fold change of -0.015. VPS50 (UniProt Q96JG6) gave a log2 fold change of -0.035. For UNC119B (UniProt A6NIH7), the log2 fold change was -0.089. XPO6 (UniProt Q96QU8) showed a log2 fold change of -0.117. TUBA4A (UniProt P68366) gave a log2 fold change of 0.051. Target TRMT10C (UniProt Q7L0Y3) has a log2 fold change of 0.038. For TMEM120A (UniProt Q9BXJ8), the log2 fold change was 0.057. UBXN10 (UniProt Q96LJ8) showed a log2 fold change of 0.021. Target TNPO1 (UniProt Q92973) has a log2 fold change of 0.009. Work on UFL1 (UniProt O94874) yielded a log2 fold change of -0.007. For VTI1B (UniProt Q9UEU0), the log2 fold change was 0.037. Target VKORC1 (UniProt Q9BQB6) has a log2 fold change of 0.081. Target VPS52 (UniProt Q8N1B4) has a log2 fold change of -0.016. Work on UBE3D (UniProt Q7Z6J8) yielded a log2 fold change of 0.013. VPS33B (UniProt Q9H267) was tested, and the log2 fold change was -0.069. USP48 isoform 8 (UniProt Q86UV5) was tested, and the log2 fold change was 0.097. UBE2S (UniProt Q16763) was tested, and the log2 fold change was -0.037. In the case of TMTC3 (UniProt Q6ZXV5), the log2 fold change is reported as 0.061.

The targets below were run with Cn1cncc1[C@@](N)(c1ccc(Cl)cc1)c1ccc2c(c1)c(-c1cccc(Cl)c1)cc(=O)n2C [tipifarnib] in the same assay as above.
In short: as §1
With TMEM8A (UniProt Q9HCN3) the log2 fold change was 0.047. Work on UBAP2L isoform 1 (UniProt Q14157) yielded a log2 fold change of 0.076. UBE4A isoform 2 (UniProt Q14139) was tested, and the log2 fold change was -0.092. For XPNPEP1 isoform 3 (UniProt Q9NQW7), the log2 fold change was -0.033. UTP14A (UniProt Q9BVJ6) showed a log2 fold change of 0.089. Work on VAMP7 (UniProt P51809) yielded a log2 fold change of -0.04. With WDR4 (UniProt P57081) the log2 fold change was -0.132. With TOP2A isoform 4 (UniProt P11388) the log2 fold change was 0.104. UBA1 (UniProt P22314) showed a log2 fold change of -0.235. For WDHD1 (UniProt O75717), the log2 fold change was -0.041. Target WDR61 (UniProt Q9GZS3) has a log2 fold change of -0.01. Target VTI1A (UniProt Q96AJ9) has a log2 fold change of 0.081. In the case of VPS8 (UniProt Q8N3P4), the log2 fold change is reported as -0.078. In the case of USO1 isoform 2 (UniProt O60763), the log2 fold change is reported as -0.068. Work on TSFM (UniProt P43897) yielded a log2 fold change of 0.013. Work on TMEM9 (UniProt Q9P0T7) yielded a log2 fold change of -0.068. UBAP1 isoform 4 (UniProt Q9NZ09) was tested, and the log2 fold change was -0.131. In the case of VPS50 (UniProt Q96JG6), the log2 fold change is reported as -0.066. Target UNC119B (UniProt A6NIH7) has a log2 fold change of -0.143. In the case of XPO6 (UniProt Q96QU8), the log2 fold change is reported as -0.111. TUBA4A (UniProt P68366) was tested, and the log2 fold change was -0.073. Work on TRMT10C (UniProt Q7L0Y3) yielded a log2 fold change of -0.037. Target TMEM120A (UniProt Q9BXJ8) has a log2 fold change of 0.011. Work on UBXN10 (UniProt Q96LJ8) yielded a log2 fold change of 0.01. For TNPO1 (UniProt Q92973), the log2 fold change was -0.026. In the case of UFL1 (UniProt O94874), the log2 fold change is reported as -0.052. Target VTI1B (UniProt Q9UEU0) has a log2 fold change of 0.085. VKORC1 (UniProt Q9BQB6) showed a log2 fold change of 0. VPS52 (UniProt Q8N1B4) was tested, and the log2 fold change was -0.089. For UBE3D (UniProt Q7Z6J8), the log2 fold change was -0.049. With VPS33B (UniProt Q9H267) the log2 fold change was -0.107. In the case of USP48 isoform 8 (UniProt Q86UV5), the log2 fold change is reported as -0.11. Work on UBE2S (UniProt Q16763) yielded a log2 fold change of -0.072. With TMTC3 (UniProt Q6ZXV5) the log2 fold change was -0.018.
